About 380 (0.12%) of roughly 310,000 compounds were called active. This is one part of a sample in which actives are shown more often than they occur.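 The calls were made as follows: active = B-score of the integrated fluorescence ratio above library mean plus 3 SD, and starting fluorescence ratio within library mean plus 5 SD; inactive = the rest.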
These compounds were tested against Short transient receptor potential channel 6 (Mus musculus) (UniProt Q61143) (assay: mouse TRPC6 channel activators, primary screen, cell-based, HEK293, membrane potential dye (AID 2550;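 also: higher score means more depolarization so channel activation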)). Details: HEK293-TRPC6 membrane potential dye fluorescence, at 10 µM.
Short transient receptor potential channel 6 (Mus musculus), sequence (Q61143 whole entry, looked up): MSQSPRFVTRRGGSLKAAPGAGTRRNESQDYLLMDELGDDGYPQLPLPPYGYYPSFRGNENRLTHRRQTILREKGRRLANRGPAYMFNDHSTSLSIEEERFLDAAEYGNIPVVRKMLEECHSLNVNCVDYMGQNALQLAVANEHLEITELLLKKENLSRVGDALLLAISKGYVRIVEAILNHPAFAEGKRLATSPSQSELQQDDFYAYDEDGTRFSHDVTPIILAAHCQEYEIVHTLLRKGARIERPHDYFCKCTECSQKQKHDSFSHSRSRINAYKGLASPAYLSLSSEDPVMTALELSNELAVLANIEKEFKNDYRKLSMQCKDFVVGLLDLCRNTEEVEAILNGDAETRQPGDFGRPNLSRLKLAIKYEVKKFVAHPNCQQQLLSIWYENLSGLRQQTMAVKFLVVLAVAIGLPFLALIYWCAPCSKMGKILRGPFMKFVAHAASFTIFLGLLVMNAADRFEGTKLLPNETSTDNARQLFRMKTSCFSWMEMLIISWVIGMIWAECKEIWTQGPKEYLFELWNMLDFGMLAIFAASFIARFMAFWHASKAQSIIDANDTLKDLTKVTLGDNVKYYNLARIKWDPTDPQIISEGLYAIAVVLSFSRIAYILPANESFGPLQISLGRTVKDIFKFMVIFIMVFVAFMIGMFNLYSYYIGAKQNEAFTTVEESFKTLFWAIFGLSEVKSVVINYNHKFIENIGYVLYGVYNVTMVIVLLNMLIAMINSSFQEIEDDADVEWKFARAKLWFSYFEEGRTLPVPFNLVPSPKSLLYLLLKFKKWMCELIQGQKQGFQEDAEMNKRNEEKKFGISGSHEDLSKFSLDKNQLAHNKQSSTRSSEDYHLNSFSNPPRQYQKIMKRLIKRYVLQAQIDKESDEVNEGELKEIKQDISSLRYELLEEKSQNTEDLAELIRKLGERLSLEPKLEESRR

B-score, inactive:
Cc1nc2c(-c3ccc(F)cc3)c(C)nn2c(C)c1CCC(=O)NCc1ccco1
CCOCCCN1C(=O)C2C(C(=O)Nc3ccc(OCC)cc3)C3C=CC2(O3)C1C(=O)NC1CCCCC1 (stereo unspecified)
CCOC(=O)c1sc2nc(C)[nH]c(=O)c2c1C
Cc1cccc(NC(=O)Nc2ccc3c(c2)OCO3)n1
CC(C)(C)NC(=O)C(=O)NCc1ccncc1
COc1ccc(NC(=S)N2CCC(NC(=O)c3cccc(F)c3)CC2)cc1
CCOC(=O)Cn1c(=O)oc2cc(S(=O)(=O)N(C)Cc3ccco3)ccc21
CC(C)NC(=O)c1ccc(Sc2ccccc2)c([N+](=O)[O-])c1
CCCCn1c(O)c(N=NC(=O)Cn2c(C(F)(F)F)nc3ccccc32)c2ccccc21
O=S(=O)(c1cccc(Cn2nnc(-c3ccc(F)cc3)n2)c1)N1CCOCC1
COc1cc(/C=C2/SC(=S)N(Cc3ccccc3)C2=O)cc(OC)c1O
CCOC(=O)c1sc2nc(CSc3ccccc3)[nH]c(=O)c2c1C
OCc1nc(CO)n(Cc2ccccc2)n1
COc1ccc(S(=O)(=O)NCC(=O)NC2CC2)cc1OC
Cc1ccc(-c2csc(NCCc3nc4cc(Cl)c(Cl)cc4n3CCOCCO)n2)cc1
O=C(CCN1C(=O)C2CCCCC2C1=O)Nc1ccc(OC(F)F)cc1 (stereo unspecified)
CCc1ccc(/C=N/NC(=O)c2nnn(-c3nonc3N)c2CN2CCc3ccccc32)cc1
COc1ccc(-n2cc(-c3ccccc3)c3c(=S)nc[nH]c32)cc1
CCc1ccc2nc(Nc3ncc(C(C)=O)c(C)n3)nc(C)c2c1
CC1=C(N2CCN(c3ncccn3)CC2)CCC1=O
Cc1nn(-c2ccccc2)c2sc(C(=O)N(Cc3ccco3)C(C)C(=O)NC(C)(C)C)cc12 (stereo unspecified)
CCC(C(=O)OC)n1cnc2scc(-c3ccc(C)cc3)c2c1=O (stereo unspecified)
Nc1ccc(SCCN2C(=O)c3ccccc3C2=O)cc1
Cc1cc(C)nc(SC(C)C(=O)N/N=C/c2cccs2)n1 (stereo unspecified)
Nc1ccc(Cl)c(S(=O)(=O)Nc2ccccc2Cl)c1
Cc1cccc(NC(=O)C(C)N2C(=O)C3C4CC(C(Br)C4Br)C3C2=O)c1 (stereo unspecified)
CC(=O)c1c(N2CCN(c3ccc(F)cc3)CC2)nc(=S)n(-c2ccccc2)c1C
CC(=O)c1cc2c(cc1NC(=O)CN1CCCCCC1)OCO2
COC(=O)[C@@H]1CC(O)CN1C(=O)C12CC3CC(CC(C3)C1)C2 (stereo partly specified)
COC(=O)CNc1nc(Cl)nc(N2CCC(C)CC2)n1
CCC(C(=O)OCC(=O)Nc1ccccc1-c1ccccc1)c1ccccc1 (stereo unspecified)

Reference: PubChem BioAssay AID2550 (Johns Hopkins Ion Channel Center, 2010)
